# High-throughput results (PubChem)
# Hits are enriched below; roughly 7% of the tested compounds scored in any of these assays.
# HP1b binding inh: HTS for Inhibitors of HP1-beta Chromodomain Interactions with Methylated Histone Tails | 390,000 tested, 0.56% active | Potency, µM (highest dose often 114 µM), for the others: at the highest dose activity change, negative = inhibition, actives largely listed as inhibitors | Chromobox protein homolog 1 (Homo sapiens), P83916 | AlphaScreen HP1-beta / biotin-H3K9me3 peptide binding; note: potency is the fitted concentration of half-maximal effect; nearly all actives have a fitted effect of over 70% in size
#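 Compound inhibition of the preformed complex between 50 nM HP1-beta and 50 nM biotinylated H3K9me3 peptide was read by AlphaScreen. Buffer was PBS pH 7.4 with 0.01% Tween-20. Incubations ran 30 min at room temperature, with 10 ug/mL donor/acceptor beads.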
# PLK1 PBD block: qHTS for Inhibitors of PLK1-PDB (polo-like kinase 1 - polo-box domain): Primary Screen. Potency, µM, inactives show max response, negative = inhibition, most hits filed as inhibitors. Plk1 PBD binding of FITC phosphopeptide, fluorescence polarization. Serine/threonine-protein kinase PLK1 (Homo sapiens), P53350. 360,000 tested, 2.8% active; note: potency is the fitted concentration of half-maximal effect; series mostly up to about 57 µM; % is set by controls: 0 for no effect and ±100 for the full control effect; nearly all actives have a fitted effect of over 65% in size
# BAZ2B block: qHTS Assay for Inhibitors of BAZ2B; Bromodomain adjacent to zinc finger domain protein 2B (Homo sapiens), Q9UIF8; AlphaScreen BAZ2B-H3K14Ac peptide displacement; Potency, µM (series often up to 114 µM), for inactives: top-dose activity change, negative = inhibition, hits mostly inhibitors; 360,000 tested, 4.4% active; AID 504333, 2011; note: potency is the fitted concentration of half-maximal effect; % is set by controls: 0 for no effect and ±100 for the full control effect; nearly all actives have a fitted effect of over 60% in size
#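 Compounds, titrated to a top concentration of 110 uM, were incubated 30 min at room temperature with preformed BAZ2B/acetyl-K14 H3 peptide complex (50 nM each). Proximity signal was measured by AlphaScreen after 20 min with beads.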
# JMJD2A Tudor inh: qHTS Assay for Inhibitors of JMJD2A-Tudor Domain; Lysine-specific demethylase 4A (Homo sapiens), O75164; AlphaScreen JMJD2A-Tudor / H3K4me3 peptide binding; Potency, µM (series often up to 114 µM), for inactives: at the highest dose activity change, negative = inhibition, most hits filed as inhibitors; 390,000 tested, 4.4% active; note: potency is the fitted concentration of half-maximal effect; % is set by controls: 0 for no effect and ±100 for the full control effect; nearly all actives have a fitted effect of over 50% in size
# Target sequence (O75164 whole entry, looked up, the tested form may be a part): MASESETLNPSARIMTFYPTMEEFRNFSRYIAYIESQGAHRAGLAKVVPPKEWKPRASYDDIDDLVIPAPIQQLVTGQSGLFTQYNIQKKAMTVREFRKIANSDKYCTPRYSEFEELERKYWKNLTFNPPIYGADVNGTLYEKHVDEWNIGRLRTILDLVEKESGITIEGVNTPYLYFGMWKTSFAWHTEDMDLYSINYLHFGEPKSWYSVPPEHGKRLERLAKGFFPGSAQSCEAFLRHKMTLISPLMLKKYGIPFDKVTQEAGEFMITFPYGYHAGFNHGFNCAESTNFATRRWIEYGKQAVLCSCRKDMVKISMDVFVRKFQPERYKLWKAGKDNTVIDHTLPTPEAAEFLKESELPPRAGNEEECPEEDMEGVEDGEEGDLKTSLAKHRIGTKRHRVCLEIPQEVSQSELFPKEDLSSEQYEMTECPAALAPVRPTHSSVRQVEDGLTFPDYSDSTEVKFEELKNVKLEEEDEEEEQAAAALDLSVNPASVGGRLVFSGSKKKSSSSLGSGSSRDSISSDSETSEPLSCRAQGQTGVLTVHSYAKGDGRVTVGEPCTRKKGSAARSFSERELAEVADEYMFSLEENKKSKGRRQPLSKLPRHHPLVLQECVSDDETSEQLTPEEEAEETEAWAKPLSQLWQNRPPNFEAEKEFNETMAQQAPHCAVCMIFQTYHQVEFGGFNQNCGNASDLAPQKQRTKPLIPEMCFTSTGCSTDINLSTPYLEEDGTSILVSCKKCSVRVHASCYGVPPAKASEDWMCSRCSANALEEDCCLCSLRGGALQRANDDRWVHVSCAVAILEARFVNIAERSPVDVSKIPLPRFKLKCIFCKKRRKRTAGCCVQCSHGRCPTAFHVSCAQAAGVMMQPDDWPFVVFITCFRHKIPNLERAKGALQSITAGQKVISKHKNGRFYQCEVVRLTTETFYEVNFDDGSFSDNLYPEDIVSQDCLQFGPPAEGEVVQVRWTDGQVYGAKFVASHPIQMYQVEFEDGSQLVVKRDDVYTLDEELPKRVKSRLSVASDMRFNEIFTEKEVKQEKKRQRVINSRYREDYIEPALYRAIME
# GCN5L2 inh: qHTS Assay for Inhibitors of GCN5L2 | Histone acetyltransferase KAT2A (Homo sapiens), Q92830 | 390,000 tested, 0.21% active | Potency, µM (top dose mostly 58.9 µM), for the others: top-dose activity change, negative = inhibition, usual class: inhibitors | AID 504327, 2011 | GCN5L2 HAT assay, ThioGlo1 CoA-SH fluorescence; note: potency is the fitted concentration of half-maximal effect; % is set by controls: 0 for no effect and ±100 for the full control effect
#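 Titration-based screen in which CoA formation is detected via maleimide probe ThioGlo1 (50uM) turning fluorescent on thiol reaction; substrates H3(1-25) 75uM and acetyl-CoA 70uM, GCN5L2 20nM, 20 min incubation at room temperature.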
# PI5P4Ka inh: qHTS for Inhibitors of phosphatidylinositol 5-phosphate 4-kinase (PI5P4K) | Phosphatidylinositol 5-phosphate 4-kinase type-2 alpha (Homo sapiens), P48426 | PI5P4Kalpha enzyme, ADP-Glo luminescence, 60 min; stronger effect = lower value | max response, % | 330,000 tested, 1.2% active; active = max response of -50% or lower; inconclusive = between -30% and -50%; inactive = -30% or higher; note: value at the top dose of about 77 µM; % is set by controls: 0 for no effect and ±100 for the full control effect
#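 Controls without substrate or without enzyme flank wells where PI5P4Kalpha converts substrate using 5 microM ATP (final). Incubation lasts 60 minutes at room temperature; ADP formed is read by ADP-Glo luminescence.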
# * hit, by the source's call; ? = inconclusive; · = not tested or not shown; ! = a repeat was not active. Unless noted, calls come from the whole dose curve; as a rule, active = well fitted curve in the direction sought with a large enough effect; inconclusive = small, poorly fitted or top-dose-only effect, or another doubt; inactive = no such curve, though single readings can be large; an effect the other way counts as inactive or inconclusive.
SMILES,HP1b binding inh,PLK1 PBD block,BAZ2B block,JMJD2A Tudor inh,GCN5L2 inh,PI5P4Ka inh
CCOc1cc(CNCCc2ccccc2F)ccc1OC,-36%,-5%,40µM*,45µM*,0%,0
Cn1cccc1-c1cccnc1,·,·,·,·,-11%,·
CCOC(=O)c1c(NC(=O)c2c(N)n(CCCOC)c3nc4ccccc4nc23)sc2c1CCCC2,-10%,-7%,-31%,-14%,0%,·
CCCCCCC[n+]1ccc(-c2cc[n+](CCCCCCC)cc2)cc1,3%,-9%,79µM*,?,-9%,-6
CCn1c(O)c(C=Nc2ccc(N3CCOCC3)cc2)c(=O)n(CC)c1=S,36%,21µM*,8%,9%,?,-3
CC(=O)Nc1cc(-c2ccc(C(=O)NC3CC3)cc2)cn2c(-c3ccc(F)c(Cl)c3)cnc12,·,?,·,·,·,-30
CCCC[N+]12CCC(CC1)C(=C(c1ccccc1)c1ccccc1)C2,?,?,50µM*,?,40%,-24
NC(=O)C1CCN(/C=C2\C(=O)NC(=O)N(Cc3ccco3)C2=O)CC1,?,?,?,79µM*,-15%,-61*
O=C1NC(=O)N(Cc2ccco2)C(=O)/C1=C/c1ccc(-c2cccc([N+](=O)[O-])c2)o1,?,0.42µM*,35µM*,14µM*,20µM*,-80*
CCC1(C)OC(c2ccccc2)=C/C(=C/C=C2C(=O)NC(=O)NC2=O)O1 (stereo unspecified),-5%,38%,40µM*,?,-1%,-16
COc1ccc(CN2C(=O)CC(=O)NC2=S)cc1,30%,-17%,?,-11%,-7%,?
C/C=C1/C[C@@H](C)[C@@](C)(O)C(=O)OCC2=CCN3CC[C@@H](OC1=O)[C@@H]23,22%,·,·,-19%,·,·
Cn1ncc2c(NCc3ccc(F)cc3)ncnc21,68%,·,1%,-29%,-5%,·
CCCCOC(=O)N(C)SN(C)C(=O)Oc1cccc2c1OC(C)(C)C2,·,·,·,·,-10%,·
CCN(CC)P(=O)(Nc1ccc([N+](=O)[O-])cc1)c1c(C)nn(CCC#N)c1NC(=O)c1ccc(Cl)cc1Cl (stereo unspecified),13%,-4%,?,-8%,-10%,-3
Cc1cc(Cl)ccc1OCC(=O)O,28%,-9%,-22%,-15%,0%,1
CCCCCN1C(=O)c2ccccc2[C@@]2(C(=O)OCC)Cc3cc(OC)ccc3[C@@H]12,·,5.3µM*,·,·,·,4
Clc1ccccc1CN1CCN(c2cccc3[nH]ccc23)CC1,?,0%,40µM*,?,-12%,-5
Cc1cccc(OCCn2cccc2/C=C2/C(=O)NC(=O)N(Cc3ccco3)C2=O)c1,20%,1.9µM*,45µM*,-29%,?,-57*
COc1ccc(CCNC(=O)c2ccc3c(c2)N=C(C)c2cc(C)ccc2S3)cc1OC,-4%,·,-31%,?,-13%,·
O=C1NC(=O)N(c2ccc3c(c2)OCO3)C(=O)/C1=C/c1ccc(N2CCCCC2)o1,25%,102%,-36%,-3%,-13%,-9
COc1ccc(CNCCc2c[nH]c3ccccc23)c(OC)c1C,?,-9%,56µM*,5.6µM*,2%,15
S=c1nc(-c2ccccc2)n(-c2ccccc2)[nH]1,-9%,-11%,-14%,3.5µM*,11%,1
Cc1cc(C)cc(OCCOc2cccc(C=C3C(=O)NC(=O)NC3=O)c2)c1,88%,6µM*,-8%,60%,-9%,-51*
